Records with an inconclusive call do not appear. Activity calls are given as the source filed them. Unless noted, calls come from the whole dose curve.
Assays:
[1] = qHTS assay to identify small molecule agonists of the sonic hedgehog signaling (Shh) pathway (AID 1259368);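 note: NIH/3T3-derived 3T3Gli1-Luc cells carrying a stable Gli1-driven firefly luciferase reporter; series mostly up to about 92 µM; nearly all actives have a fitted effect of over 15% in size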
Outline: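 Cells of a mouse NIH/3T3 clone stably expressing luciferase under the Gli1 transcriptional response element are exposed to test chemicals for 24 hr at 37 C. Pathway activation is detected as a rise in luminescence.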

[2] = qHTS assay to identify small molecule antagonists of the sonic hedgehog signaling (Shh) pathway (AID 1259369); note: nearly all actives have a fitted effect of over 45% in size
Outline: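 Cells are plated and held 4hr at 37 C, compounds (DMSO) are pinned in, conditioned medium is added to stimulate the pathway, and after 24hr luciferase reagent is added for 30min before luminescence is read.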

[3] = target: Estrogen receptor beta (Homo sapiens) (UniProt Q92731); assay: qHTS assay to identify small molecule agonists of the estrogen receptor beta (ER-beta) signaling pathway (AID 1259377; active = well fitted activation curve with a large enough effect in the signal ratio in the repeat runs, not every such curve was filed as active; the % refers to the signal ratio)
Outline: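 ER-beta-UAS-bla HEK293T (GripTite) cells carrying a UAS-driven beta-lactamase reporter, in medium with 2% charcoal-stripped FBS, were exposed to compounds for 16 hr at 37C; LiveBLAzer B/G FRET substrate was then added and fluorescence read after 2 hours at room temperature.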

[4] = target: Estrogen receptor beta (Homo sapiens) (UniProt Q92731); assay: qHTS assay to identify small molecule antagonists of the estrogen receptor beta (ER-beta) signaling pathway (AID 1259378; active = well fitted inhibition curve with a large enough effect in the signal ratio in the repeat runs, not every such curve was filed as active; the % refers to the signal ratio)
Outline: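 Antagonist mode: compounds added to beta-lactamase reporter HEK293T ER-beta-UAS cells stimulated with E2 (1nM final), 16 hr at 37C. LiveBLAzer B/G FRET substrate, 2 hours room temperature, fluorescence read-out.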

[5] = qHTS assay to identify small molecule agonists of the androgen receptor (AR) signaling pathway in the presence of an antagonist - cell viability counter screen (AID 1259379; active = well fitted curve in the direction sought with a large enough effect in the repeat runs; an effect the other way counts as inactive or inconclusive;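 note: MDA-kb2 human breast cancer cells carrying an MMTV luciferase reporter; series mostly up to about 92 µM; nearly all actives have a fitted effect of over 25% in size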)
Outline: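 Cytotoxicity is assessed by CellTiter-Fluor in MDA-kb2 cells carrying an MMTV-driven luciferase reporter. Cells receive 3.0uM nilutamide plus compounds at 15 concentrations and incubate 16 hr at 37C without CO2 before fluorescence reading.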

[6] = qHTS assay to identify small molecule antagonists of the estrogen receptor beta (ER-beta) signaling pathway - cell viability counter screen (AID 1259382; active = well fitted curve in the direction sought with a large enough effect in the repeat runs; an effect the other way counts as inactive or inconclusive; note: series mostly up to about 92 µM; nearly all actives have a fitted effect of over 55% in size)
Outline: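 Cytotoxicity counter screen multiplexed with the beta-lactamase antagonist assay: GripTite HEK293T ER-beta-bla cells were treated 16 hr with test chemicals in the presence of 1nM 17-beta-estradiol, and viability was measured by CellTiter-Glo.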

[7] = target: Estrogen receptor (Homo sapiens) (UniProt P03372); assay: qHTS assay to identify small molecule agonists of the estrogen receptor alpha (ER-alpha) signaling pathway in the presence of an antagonist (AID 1259383); note: top concentration of the series differs between compounds; nearly all actives have a fitted effect of over 15% in size
Outline: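 Agonist-mode confirmation in the presence of the ER antagonist ICI-182,780 at 10.0nM final. Breast-derived VM7Luc4E2 reporter cells were exposed to compounds for 22hr, and ERE-driven luciferase was quantified by luminescence.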

[8] = qHTS assay to identify small molecule agonists or antagonists of the thyroid stimulating hormone receptor (TSHR) signaling pathway - wild type cell line counter screen (AID 1259384)
Outline: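 Counter screen in untransfected Hek293: compounds (15-point titration, triplicate) plus phosphodiesterase inhibitor Ro20-1724 added after 18 h plating; 30 min RT. Intracellular cAMP via competitive d2/cryptate immunoassay, 1 h incubation.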

[9] = qHTS assay to identify small molecule agonists of the estrogen receptor alpha (ER-alpha) signaling pathway in the presence of an antagonist - cell viability counter screen (AID 1259386; active = well fitted curve in the direction sought with a large enough effect in the repeat runs; an effect the other way counts as inactive or inconclusive;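 note: series mostly up to about 92 µM; cells exposed to compounds for 22 h at 37 °C before the viability read; nearly all actives have a fitted effect of over 30% in size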)
Outline: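 Cytotoxicity was measured in parallel with the ERE-luciferase agonist screen, in the same wells. The cells were VM7Luc4E2, which endogenously express ER-alpha, and treatment was with compounds plus 10.0nM ICI-182,780 for 22hr.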

[10] = target: Progesterone receptor (Homo sapiens) (UniProt P06401); assay: qHTS assay to identify small molecule antagonists of the progesterone receptor (PR) signaling pathway (AID 1346795; active = well fitted inhibition curve with a large enough effect in the signal ratio in the repeat runs, not every such curve was filed as active; the % refers to the signal ratio)
Outline: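 PR-UAS-bla HEK293T cells carrying a UAS-driven beta-lactamase reporter were plated in medium with 2% charcoal-stripped FBS and rested 6 hr at 37C. Compounds were added with 1 nM R5020 (final) for 16 hr, then FRET substrate loaded 2 hr at room temperature.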

[11] = qHTS assay to identify small molecule antagonists of the progesterone receptor (PR) signaling pathway - cell viability counter screen (AID 1346798; active = well fitted curve in the direction sought with a large enough effect in the repeat runs; an effect the other way counts as inactive or inconclusive; note: series mostly up to about 92 µM; nearly all actives have a fitted effect of over 50% in size)
Outline: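 PR-UAS-bla HEK293T cells in medium with 2% charcoal-stripped FBS were treated with compounds plus R5020 for 16 hr at 37C. Cell viability was then read by CellTiter-Glo luminescence after 30 min at room temperature in the same wells.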

[12] = qHTS assay to identify small molecule agonists of the progesterone receptor (PR) signaling pathway - cell viability counter screen (AID 1346799); note: nearly all actives have a fitted effect of over 45% in size
Outline: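 PR-UAS-bla HEK293T cells, 3,000 per well in medium with 2% charcoal-stripped FBS, were preincubated 6 hr at 37C, then exposed to compounds for 16 hr; viability was read as CellTiter-Glo luminescence after 30 min at room temperature.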

[13] = qHTS assay to identify small molecule agonists of the TGF-beta/Smad signaling pathway - cell viability counter screen (AID 1346829; active = well fitted curve in the direction sought with a large enough effect in the repeat runs; an effect the other way counts as inactive or inconclusive; note: top concentration of the series differs between compounds; nearly all actives have a fitted effect of over 45% in size)
Outline: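 Luminescence from CellTiter-Glo, read after a 30 min room-temperature incubation, gives cell viability of SBE-bla HEK 293T cells treated 5 hr with compounds at 37 C.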

[14] = qHTS assay to identify small molecule agonists of the TGF-beta/Smad signaling pathway (AID 1346859; active = well fitted activation curve with a large enough effect in the signal ratio in the repeat runs, not every such curve was filed as active; the % refers to the signal ratio; note: series mostly up to about 77 µM)
Outline: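 HEK 293T cells stably carrying a beta-lactamase reporter driven by the Smad binding element were seeded overnight, exposed to DMSO-dissolved compounds for 5 hr at 37 C, 5% CO2, then loaded with FRET substrate for 2 hr at room temperature.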

[15] = target: Thyrotropin-releasing hormone receptor (Homo sapiens) (UniProt P34981); assay: qHTS assay to identify small molecule antagonists of the thyrotropin-releasing hormone receptor (TRHR) signaling pathway (AID 1346877; active = well fitted inhibition curve with a large enough effect in the repeat runs, not every such curve was filed as active; note: series mostly up to about 51 µM)
Outline: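 Antagonism is measured as suppression of the calcium response to 1 nM TRH in TRHR-HEK293 cells that have been dye-loaded for 2 h at 37 °C after overnight plating. Each compound is tested at 15 concentrations in triplicate.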

[16] = target: Thyrotropin receptor (Homo sapiens) (UniProt P16473); assay: qHTS assay to identify small molecule antagonists of the thyroid stimulating hormone receptor (TSHR) signaling pathway (AID 1259385); note: nearly all actives have a fitted effect of over 20% in size
Outline: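 Antagonist mode: compound-treated TSHR-expressing HEK293 cells were stimulated with 1.5 ng/mL TSH (final) in presence of Ro20-1724 for 30 min at RT. HTRF cAMP detection after 1 h; each compound tested at 15 concentrations, triplicate.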

[17] = target: Progesterone receptor (Homo sapiens) (UniProt P06401); assay: qHTS assay to identify small molecule agonists of the progesterone receptor (PR) signaling pathway (AID 1346784); note: nearly all actives have a fitted effect of over 30% in size
Outline: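 PR-UAS-bla HEK 293T cells carrying a UAS-driven beta-lactamase reporter were seeded in medium with 2% charcoal-stripped FBS, preincubated 6 hr at 37C, then exposed to compounds in DMSO for 16 hr; agonism was read by LiveBLAzer B/G FRET fluorescence.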

[18] = qHTS assay to identify small molecule antagonists of the TGF-beta/Smad signaling pathway - cell viability counter screen (AID 1346824; active = well fitted curve in the direction sought with a large enough effect in the repeat runs; an effect the other way counts as inactive or inconclusive; note: nearly all actives have a fitted effect of over 50% in size)
Outline: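 Cytotoxicity counter-screen run in the same wells as the beta-lactamase Smad reporter read: CellTiter-Glo luminescence after 30 min at room temperature. HEK 293T SBE-bla cells had 5 hr compound exposure at 37 C with TGF-beta1 (0.25 ng/mL stock).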

[19] = qHTS assay to identify small molecule agonists of the estrogen receptor beta (ER-beta) signaling pathway - cell viability counter screen (AID 1259380; active = well fitted curve in the direction sought with a large enough effect in the repeat runs; an effect the other way counts as inactive or inconclusive; note: nearly all actives have a fitted effect of over 30% in size)
Outline: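 Cytotoxicity is measured in parallel with the reporter screen: after 16 hr compound exposure at 37C and a 2 hr LiveBLAzer step, CellTiter-Glo is added to the same ER-beta-UAS-bla HEK293T wells and luminescence read after 30 min.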

[20] = target: Androgen receptor (Homo sapiens) (UniProt P10275); assay: qHTS assay to identify small molecule agonists of the androgen receptor (AR) signaling pathway in the presence of an antagonist (AID 1259381); note: nearly all actives have a fitted effect of over 15% in size
Outline: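 Agonist-mode confirmation screen: human MDA-kb2 cells stably expressing luciferase under an MMTV promoter bearing AR and GR response elements, co-treated with 3.0uM nilutamide (final). Luminescence measured after 16hr compound incubation.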

Measured: Potency

Sequence of Androgen receptor (Homo sapiens) (P10275 whole entry, looked up): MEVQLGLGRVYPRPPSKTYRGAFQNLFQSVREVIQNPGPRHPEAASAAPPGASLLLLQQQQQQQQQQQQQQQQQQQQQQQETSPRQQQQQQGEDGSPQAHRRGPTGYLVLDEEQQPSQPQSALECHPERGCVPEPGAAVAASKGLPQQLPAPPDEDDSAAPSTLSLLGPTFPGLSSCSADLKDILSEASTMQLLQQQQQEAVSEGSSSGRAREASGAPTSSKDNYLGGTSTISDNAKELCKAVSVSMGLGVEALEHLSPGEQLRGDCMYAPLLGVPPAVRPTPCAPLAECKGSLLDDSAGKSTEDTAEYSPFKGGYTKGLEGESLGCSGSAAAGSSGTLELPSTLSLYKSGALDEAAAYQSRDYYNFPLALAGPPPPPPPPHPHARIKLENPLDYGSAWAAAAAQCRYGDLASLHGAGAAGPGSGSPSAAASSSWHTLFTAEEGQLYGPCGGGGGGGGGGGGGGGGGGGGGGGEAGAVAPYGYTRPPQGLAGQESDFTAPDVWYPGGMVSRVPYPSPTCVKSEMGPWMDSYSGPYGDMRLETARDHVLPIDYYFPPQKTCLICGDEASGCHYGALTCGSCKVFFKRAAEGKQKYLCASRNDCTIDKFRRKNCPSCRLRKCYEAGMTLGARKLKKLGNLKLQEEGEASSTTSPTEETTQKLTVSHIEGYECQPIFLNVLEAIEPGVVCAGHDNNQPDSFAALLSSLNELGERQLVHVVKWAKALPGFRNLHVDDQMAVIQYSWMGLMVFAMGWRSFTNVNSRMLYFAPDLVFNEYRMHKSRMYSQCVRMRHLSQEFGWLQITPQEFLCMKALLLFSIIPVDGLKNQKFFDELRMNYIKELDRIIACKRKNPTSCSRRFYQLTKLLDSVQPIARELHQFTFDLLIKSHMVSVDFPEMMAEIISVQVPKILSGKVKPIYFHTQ
Sequence of Progesterone receptor (Homo sapiens) (P06401 whole entry, looked up): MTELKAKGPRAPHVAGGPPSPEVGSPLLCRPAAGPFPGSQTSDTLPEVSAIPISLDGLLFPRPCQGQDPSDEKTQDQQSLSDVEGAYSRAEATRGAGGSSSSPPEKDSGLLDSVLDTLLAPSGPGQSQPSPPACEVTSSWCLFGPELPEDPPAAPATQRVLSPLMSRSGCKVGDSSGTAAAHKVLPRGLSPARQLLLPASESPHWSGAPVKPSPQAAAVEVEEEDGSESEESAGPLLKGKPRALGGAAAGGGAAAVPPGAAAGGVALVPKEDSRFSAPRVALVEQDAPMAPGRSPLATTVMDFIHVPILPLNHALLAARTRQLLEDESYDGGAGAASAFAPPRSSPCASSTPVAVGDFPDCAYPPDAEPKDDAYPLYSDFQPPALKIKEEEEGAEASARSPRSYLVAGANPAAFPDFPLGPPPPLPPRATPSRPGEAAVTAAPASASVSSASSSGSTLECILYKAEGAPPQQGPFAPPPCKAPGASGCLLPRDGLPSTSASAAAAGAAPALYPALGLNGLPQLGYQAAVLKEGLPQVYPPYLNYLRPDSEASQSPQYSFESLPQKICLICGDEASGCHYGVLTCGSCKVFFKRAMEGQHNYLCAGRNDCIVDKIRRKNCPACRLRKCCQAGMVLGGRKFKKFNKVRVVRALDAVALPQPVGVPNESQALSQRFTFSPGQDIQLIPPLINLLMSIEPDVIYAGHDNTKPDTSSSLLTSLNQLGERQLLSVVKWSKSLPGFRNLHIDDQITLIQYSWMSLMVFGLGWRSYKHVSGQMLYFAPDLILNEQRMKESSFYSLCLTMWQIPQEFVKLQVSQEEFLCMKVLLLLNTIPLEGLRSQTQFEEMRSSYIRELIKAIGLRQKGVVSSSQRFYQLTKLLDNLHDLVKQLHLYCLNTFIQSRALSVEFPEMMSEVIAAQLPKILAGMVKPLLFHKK
Sequence of Estrogen receptor (Homo sapiens) (P03372 whole entry, looked up): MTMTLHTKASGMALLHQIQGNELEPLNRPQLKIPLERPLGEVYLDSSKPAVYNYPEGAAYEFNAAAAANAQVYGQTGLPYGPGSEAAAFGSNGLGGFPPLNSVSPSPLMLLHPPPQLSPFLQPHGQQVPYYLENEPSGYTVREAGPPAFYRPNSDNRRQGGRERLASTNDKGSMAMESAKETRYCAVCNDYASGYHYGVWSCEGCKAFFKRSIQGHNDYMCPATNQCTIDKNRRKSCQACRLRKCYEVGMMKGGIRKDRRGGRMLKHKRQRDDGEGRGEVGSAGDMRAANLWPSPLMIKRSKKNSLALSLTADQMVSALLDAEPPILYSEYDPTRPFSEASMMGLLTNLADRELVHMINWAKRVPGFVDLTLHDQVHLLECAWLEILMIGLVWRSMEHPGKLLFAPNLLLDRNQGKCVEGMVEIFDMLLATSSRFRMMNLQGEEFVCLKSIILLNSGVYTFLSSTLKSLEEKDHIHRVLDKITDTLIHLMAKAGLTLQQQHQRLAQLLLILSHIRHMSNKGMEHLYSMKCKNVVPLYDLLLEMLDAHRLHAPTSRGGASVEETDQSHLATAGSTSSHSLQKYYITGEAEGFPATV
Sequence of Estrogen receptor beta (Homo sapiens) (Q92731 whole entry, looked up): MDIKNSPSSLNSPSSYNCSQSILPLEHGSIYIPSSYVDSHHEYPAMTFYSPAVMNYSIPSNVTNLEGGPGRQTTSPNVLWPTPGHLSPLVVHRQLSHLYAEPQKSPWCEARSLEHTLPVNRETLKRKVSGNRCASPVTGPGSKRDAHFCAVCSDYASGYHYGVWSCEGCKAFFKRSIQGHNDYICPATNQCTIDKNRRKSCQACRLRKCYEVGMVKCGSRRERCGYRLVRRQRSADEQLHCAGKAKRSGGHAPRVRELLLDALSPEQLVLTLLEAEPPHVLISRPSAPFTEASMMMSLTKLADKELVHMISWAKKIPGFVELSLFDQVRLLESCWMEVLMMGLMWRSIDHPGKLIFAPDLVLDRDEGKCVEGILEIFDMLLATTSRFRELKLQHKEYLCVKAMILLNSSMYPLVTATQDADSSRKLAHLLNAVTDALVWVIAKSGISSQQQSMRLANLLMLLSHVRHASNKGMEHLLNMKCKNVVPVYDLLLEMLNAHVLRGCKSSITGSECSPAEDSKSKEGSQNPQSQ
Sequence of Thyrotropin-releasing hormone receptor (Homo sapiens) (P34981 whole entry, looked up): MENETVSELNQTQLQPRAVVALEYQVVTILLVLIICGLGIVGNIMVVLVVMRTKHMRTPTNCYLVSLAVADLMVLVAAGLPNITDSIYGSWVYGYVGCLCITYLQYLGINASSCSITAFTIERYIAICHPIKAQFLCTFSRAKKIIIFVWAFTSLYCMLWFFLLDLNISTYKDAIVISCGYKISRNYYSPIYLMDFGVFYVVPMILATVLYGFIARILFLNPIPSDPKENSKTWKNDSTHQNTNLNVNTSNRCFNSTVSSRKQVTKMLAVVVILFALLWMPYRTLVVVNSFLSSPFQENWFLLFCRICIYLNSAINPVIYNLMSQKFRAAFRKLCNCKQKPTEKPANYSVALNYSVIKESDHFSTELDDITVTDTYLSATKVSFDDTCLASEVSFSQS
Sequence of Thyrotropin receptor (Homo sapiens) (P16473 whole entry, looked up): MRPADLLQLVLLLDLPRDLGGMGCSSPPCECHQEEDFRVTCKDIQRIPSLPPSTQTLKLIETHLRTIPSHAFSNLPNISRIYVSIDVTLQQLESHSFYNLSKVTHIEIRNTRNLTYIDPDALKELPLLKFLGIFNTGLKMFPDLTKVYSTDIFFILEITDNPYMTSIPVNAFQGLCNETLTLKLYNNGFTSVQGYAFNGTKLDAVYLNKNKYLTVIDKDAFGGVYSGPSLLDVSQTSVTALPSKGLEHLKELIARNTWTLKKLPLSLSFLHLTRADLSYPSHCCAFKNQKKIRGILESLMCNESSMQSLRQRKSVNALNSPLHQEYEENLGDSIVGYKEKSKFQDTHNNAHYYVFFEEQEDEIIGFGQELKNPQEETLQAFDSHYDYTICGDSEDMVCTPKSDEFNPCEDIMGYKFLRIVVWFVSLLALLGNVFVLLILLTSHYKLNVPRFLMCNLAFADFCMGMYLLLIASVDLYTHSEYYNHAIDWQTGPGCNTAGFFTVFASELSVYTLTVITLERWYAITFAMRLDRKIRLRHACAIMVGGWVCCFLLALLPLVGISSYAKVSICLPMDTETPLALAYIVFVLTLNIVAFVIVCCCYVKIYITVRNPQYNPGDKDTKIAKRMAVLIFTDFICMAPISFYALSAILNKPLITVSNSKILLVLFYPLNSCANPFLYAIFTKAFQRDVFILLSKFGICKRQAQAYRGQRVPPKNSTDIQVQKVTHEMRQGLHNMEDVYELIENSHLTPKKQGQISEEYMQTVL

CCCCCCCCCCCCN1CCOCC1
inactive: [1] | [2] | [3] | [4] | [5] | [6] | [7] | [8] | [9] | [10] | [11] | [12] | [13] | [14] | [15]

CCCCCCCCCCCC(=O)OCC
inactive: [1] | [2] | [3] | [4] | [5] | [6] | [7] | [8] | [16] | [9] | [17] | [10] | [11] | [12] | [18] | [13] | [14]

CCCCOc1ccc(N)cc1
inactive: [1] | [2] | [3] | [4] | [5] | [19] | [6] | [8] | [16] | [9] | [17] | [11] | [12] | [18] | [13] | [14] | [15]

O=C1OC(=O)C2CC=CCC12 (stereo not given)
inactive: [1] | [2] | [3] | [4] | [5] | [6] | [7] | [8] | [9] | [17] | [10] | [11] | [12] | [18] | [13] | [14] | [15]

C/C(=C(\CCO)SS/C(CCO)=C(\C)N(C=O)Cc1cnc(C)nc1N)N(C=O)Cc1cnc(C)nc1N
inactive: [1] | [2] | [3] | [4] | [5] | [19] | [7] | [8] | [16] | [9] | [11] | [12] | [18] | [13] | [14] | [15]

C1CCN(CN2CCCCC2)CC1
inactive: [1] | [2] | [3] | [4] | [5] | [19] | [6] | [7] | [8] | [16] | [9] | [17] | [10] | [11] | [12] | [18] | [13] | [14] | [15]

Sc1nc(S)nc(S)n1
inactive: [1] | [2] | [3] | [4] | [5] | [19] | [6] | [8] | [16] | [9] | [17] | [10] | [12] | [18] | [13] | [14] | [15]

CC(C)(C)NCC(O)COc1ccc(NC(=O)NC2CCCCC2)cc1 (stereo not given)
inactive: [1] | [2] | [3] | [4] | [5] | [19] | [6] | [7] | [8] | [16] | [9] | [17] | [11] | [12] | [18] | [13] | [14] | [15]

C=C(C)C(=O)OCCCCCCCCCCOC(=O)C(=C)C
inactive: [1] | [2] | [3] | [4] | [5] | [19] | [6] | [8] | [16] | [9] | [17] | [12] | [18] | [13] | [14] | [15]

C[C@@H](O)[C@H]1C(=O)N2C(C(=O)O)=C(S[C@@H]3CN[C@H](CNS(N)(=O)=O)C3)[C@H](C)[C@H]12
inactive: [1] | [2] | [3] | [4] | [5] | [19] | [6] | [7] | [8] | [16] | [9] | [17] | [10] | [11] | [12] | [18] | [13] | [14] | [15]

CC(O)C(C)O (stereo not given)
inactive: [1] | [2] | [3] | [4] | [5] | [19] | [6] | [8] | [16] | [9] | [17] | [10] | [11] | [12] | [18] | [13] | [14] | [15]

N#C[C@@H]1CC(F)(F)CN1C(=O)CNC1CC2CCC(C1)N2c1ncccn1 (stereo not given in full)
inactive: [1] | [2] | [3] | [4] | [5] | [19] | [20] | [6] | [7] | [16] | [9] | [17] | [10] | [11] | [12] | [18] | [13] | [14]

Nc1ccc(F)cc1F
inactive: [1] | [2] | [3] | [4] | [5] | [19] | [20] | [6] | [7] | [8] | [16] | [9] | [11] | [12] | [18] | [13] | [14]

CCOC(OCC)OCC
inactive: [1] | [2] | [3] | [4] | [5] | [19] | [7] | [8] | [16] | [9] | [17] | [10] | [11] | [12] | [18] | [13] | [14]

CCCCOC(=O)C(C)Oc1ccc(Oc2ccc(C(F)(F)F)cn2)cc1 (stereo not given)
inactive: [1] | [2] | [3] | [4] | [5] | [19] | [6] | [7] | [8] | [16] | [9] | [17] | [11] | [12] | [13] | [14]

O=C(OC1C[C@H]2CC[C@@H](C1)[N+]21CCCC1)C(O)(c1ccccc1)c1ccccc1 (stereo not given in full)
inactive: [1] | [2] | [3] | [4] | [5] | [19] | [20] | [6] | [8] | [16] | [9] | [17] | [11] | [12] | [18] | [13] | [14] | [15]

Reference: PubChem BioAssay (Tox21)
